This note sets out measurements from PubChem BioAssay (EPA / NIEHS).

Structures are written as SMILES. Active and inactive are the calls of the source. Rule for the calls: active = hit-call score of the fitted dose curve at least 0.9, where 1 is the maximum; inactive = score below 0.9.

A word on the AC50: it is the midpoint of the concentration-response curve, whichever way the signal moves.

Read-out in the assay: Forkhead box O3 (FOXO3), FOXO3 (gene 2309)
As to the kind of experiment: LTEA_HepaRG_FOXO3: Life Technologies and Expression Analysis (LTEA) Assay for Forkhead box O3 (FOXO3) using HepaRG (AID 2283459). The settings on record: mRNA level, 48 h; actives raise or lower the signal. Here is the method: LTEA_HepaRG is a cell based, multiplexed-readout assay that uses HepaRG, a human liver cell line, with measurements taken at 48 hours after chemical dosing on a 96-well plate.LTEA_HepaRG_FOXO3 is one of 102 assay component(s) measured in the LTEA HepaRG cell culture assay. It is a marker of Cell proliferation, survival, death.Data from the assay component LTEA_HepaRG_FOXO3 was analyzed into 1 endpoint. This assay endpoint, LTEA_HepaRG_FOXO3, was analyzed with bidirectional fitting relative to DMSO as the negative control and baseline of activity. Using a type of inducible reporter, measures of mRNA induction for gain or loss-of-signal activity can be used to understand regulation of transcription factor activity. To generalize the intended target to other relatable targets, this assay endpoint is annotated to the dna binding intended target family, where the subfamily is forkhead box protein.
A total of 1060 chemcials from the ToxCast library were tested in eight-point concentration-response experiments. Cell culture and cytotoxicity assays were conducted at Thermo Fisher Scientific's Custom Services facility (Madison, WI). A single lot of human HepaRG cells (Thermo Fisher Scientific, Frederick, MD) was used for the cell culture experiments. 96-well format collagen type I coated plates of human HepaRG cells were prepared using established methods. Briefly, cryopreserved HepaRG cells were thawed, plated at a density of approximately 100,000 cells/well in HepaRG Thaw, Plate, and General Purpose media (HPRG770, Thermo Fisher Scientific), and incubated for 48 hours. 0.5% DMSO was selected as vehicle control to balance the requisite need of DMSO in HepaRG cultures to maintain differentiation (for example, baseline metabolism, proportions of hepatocytes vs. cholangiocytes), while enabling further hepatic receptor pathway activation (for example, PXR and CAR) in response to chemical exposure. 48 hours after plating, the culture medium was replaced with HepaRG Serum-Free Incudtion Media. Cells were exposed to each test chemical in duplicate and maintained in CO2 incubators for another 48 hours. Chemical plates were thawed to room temperature and 200x concentrations of treatment groups were prepared. 8-point conentration-reponse curves were made with the highest exposure at 100 uM, followed by half-log dilutions, all in 0.5% DMSO. Each test plate contained variouse controls, induction positive controls (1mM phenobarbital), cytotoxicity positive controls ([…] aflatoxin B1), vehicle controls (0.5% DMSO), and total lysis controls (0.5% DMSO). Cell morphology images were taken using an Essen IncuCyte FLR automated microscope, with six 96-well plates imaged in about 24 minutes. Images were captured and exported and JPEG files. Spent culture media was transfered to black-well plates for the LDH assay, and remaining media was sorted at -80 C for later use. Cells were treated with RLT buffer and frozen until shipped for gene expression analysis. Total RNA was isolated from the cell suspension in 75 uL of Buffer RLT (Qiagen, Germantown, MD 20874) by Quintiles/Expression Analysis (Durham, NC) using a custom isolation procedure. Total RNA from each plate well was transferred to a preamplification plate. Fluidigm's 96.96 Dynamic ArrayTM (Fluidigm, Amsterdam, the Netherlands) technology was used for gene expression analyses by quantitative reverse transcription polymerase chain reaction (qRT-PCR, performed by Quintiles/Expression Analysis, Durham, NC)89. Standard TaqManTM Assays (Applied Biosystems/ThermoFisher Scientific, Foster City, CA) were used to assess the expression of 93 genes selected based on their selectivity and sensitivity to important hepatic receptors known to be modulated by environmental chemicals; importance in human hepatocyte functionality; and hepatotoxicity. […]
Take `Cc1cccc(Nc2cc(Cl)nc(SCC(=O)O)n2)c1C`: the outcome was inactive. `CCCCCCCCCCCC(=O)OC`: the compound was classed as inactive.

As to `COc1ccc(C)cc1N`, the result was inactive. The same measure, in the same setting: in the case of `CC(=O)OC/C=C(\C)CCC=C(C)C` it was “inactive”; in that of `CC1(C)CC(N=C=O)CC(C)(CN=C=O)C1` (stereo not given), “inactive”. In the case of `CCCCCCCC=O`, the outcome was inactive.

`CCCCCCCCCCO`: the call was inactive. In the case of `NCC1(Cc2noc(=O)[nH]2)CCCCC1`, the compound was called inactive. Turning to `O=c1c(O)c(-c2ccc(O)c(O)c2)oc2cc(O)cc(O)c12`, the compound was classed as inactive. Turning to `O=C(N[C@@H](Cc1ccccc1)[C@@H](O)C(=O)N1C[C@@H](O)[C@@H](O)C1)c1cc2cc(Cl)ccc2[nH]1`, the result was inactive. For `Oc1ccc2c(c1)OC[C@@H](N1CCC(O)(c3ccc(F)cc3)CC1)[C@H]2O`, the compound was classed as inactive. Take `CC(C)c1ccc(C(=O)N=C(N)N)cc1S(C)(=O)=O`: the AC50 was 264 nM (active). `C=CCOC(=O)c1ccccc1C(=O)OCC=C`: the compound was called inactive.

With `Cc1ccc(C)c(O)c1C`, the call was inactive. Turning to `COc1ccc(S(=O)(=O)N2C(=O)[C@@](c3ccccc3OC)(N3C[C@H](O)C[C@H]3C(=O)N(C)C)c3cc(Cl)ccc32)c(OC)c1`, the compound was called inactive. Same read-out and setting: with `Cc1nc(C)nc(N2C[C@@H](C)N(c3ccnc([C@@H](C)O)n3)[C@@H](C)C2)n1` the entry was “inactive”; with `Cc1oc(-c2ccccc2)nc1CCOc1cccc2c1ccn2CCC(=O)O`, “inactive”; with `CCCCOC(=O)CCCCCCCCC(=O)OCCCC`, “inactive”.

For `C1CCC(SSC2CCCCC2)CC1`, the result was inactive.

Turning to `COC(=O)c1ccc(O)cc1`, the outcome was inactive.

Take `Nc1ccccc1N`: the AC50 was 63300 nM (active).

As for `Cc1ccc(C(C)C)c(O)c1`, the result was inactive. Consider `Nc1ccc(S(=O)(=O)c2ccc(N)cc2)cc1`, for which the call was inactive. On the same count and under the same terms, with `c1cc(-c2ccncc2)ccn1` the entry was “inactive”. For the compound `CCOC(=O)C(C)(C)Oc1ccc(Cl)cc1`, the compound was classed as inactive.

As to `CNC(=O)[C@H]1O[C@@H](n2cnc3c(NCc4cc(Cl)ccc4OCc4cc(C)no4)ncnc32)[C@H](O)[C@@H]1N`, the outcome was inactive. `C=CCc1ccc(O)c(OC)c1`: the compound was called inactive. For the compound `CC1(C)NC(=O)NC1=O`, the outcome was inactive. In the case of `COc1cc(S(=O)(=O)O)c(C)cc1N=Nc1c(O)ccc2cc(S(=O)(=O)O)ccc12`, the compound was called inactive. In the case of `Cc1ccc(Cl)cc1`, the compound was called inactive.

Take `Cc1c(C(=O)O)c(O)cc2c1C(=O)c1c(O)c([C@@H]3O[C@H](CO)[C@@H](O)[C@H](O)[C@H]3O)c(O)c(O)c1C2=O`: the compound was classed as inactive. For the compound `CC(=O)C(C)=CC1C(C)=CCCC1(C)C` (stereo not given), the call was inactive. For `CN1CCCC1=O`, the compound was classed as inactive. `CCc1c(C(=O)NN2CCCCC2)nn(-c2ccc(Cl)cc2Cl)c1-c1ccc(Br)cc1`: the compound was classed as inactive.

Take `Cc1cccc(C)c1O`: the result was inactive. As for `Nc1ccc2c(c1)C(=O)c1ccccc1C2=O`, the AC50 is 3000 nM (active). Turning to `CCCCCC(=O)O`, the call was inactive.

For `COc1cc(C=O)ccc1O`, the outcome was inactive. As for `CCCCCCC(=O)OCC`, the compound was called inactive. Same read-out and setting: with `CN1CCN(Cc2cc(-c3ccc4[nH]c(=O)oc4c3)co2)[C@@H](c2ccc(F)cc2)C1` the entry was “inactive”.
